“And” between values parts separate entries of the source, which are not always exact repeats. Equal values may be shown once. Results filed as inconclusive are left out. The source holds several records for some structures; these can differ, active in one and inactive in another. The source made the active and inactive calls. Unless noted, calls follow the shape of the dose curve; as a rule, active = well fitted curve in the direction sought with a large enough effect in the repeat runs; inconclusive = weak or mixed curves; inactive = no such curve, though single readings can be large; an effect the other way counts as inactive or inconclusive.

Experiment [1] deals with Thyrotropin receptor (Homo sapiens) (UniProt P16473). Description: qHTS assay to identify small molecule agonists of the thyroid stimulating hormone receptor (TSHR) signaling pathway (AID 1224843; calls by dose curve; also: nearly all actives have a fitted effect of over 45% in size). Put shortly:
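TSHR-HEK293 cells in agonist mode, 30 min room-temperature step, then cAMP measured by competitive HTRF (cAMP-d2 with anti-cAMP cryptate) after 1 h at room temperature. Tested at 15 concentrations in triplicate.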
(Quantitative high-throughput screening tests each substance at several concentrations.)

Experiment [2] can be described thus: qHTS assay to identify small molecule agonists of the hypoxia (HIF-1) signaling pathway (AID 1224846; active = well fitted activation curve with a large enough effect in the signal ratio in the repeat runs, not every such curve was filed as active; the % refers to the signal ratio). In outline:
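Measured by blue/green FRET after loading CCF4-AM: beta-lactamase expressed from a hypoxia response element in ME-180 cells. Test agents were delivered in DMSO and left 17 hrs; cells had been plated 5 hrs earlier in low-serum (0.5% dialyzed FBS) medium.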

A short description of experiment [3]: qHTS assay to identify small molecule agonists of H2AX - cell viability counter screen (AID 1224847; calls by dose curve; also: nearly all actives have a fitted effect of over 30% in size; also: potency is read from the fitted curve at half-maximal effect). Put shortly: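 After overnight plating of 1000 CHO-K1 cells per well, a 15-concentration compound series was applied for 3 hr at 37C. Luminescence from CellTiter-Glo, read following 30 min at room temperature, reflected cell viability.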
Experiment [4] in a line: qHTS assay to identify small molecule antagonists of the estrogen related receptor (ERR) signaling pathway from Tox21 library (AID 1224848). Also: nearly all actives have a fitted effect of over 50% in size. Also: potency is read from the fitted curve at half-maximal effect. In outline:
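ERR reporter cell line (from NTP) seeded 2,000 cells/well, rested 6 h at 37 C/5% CO2, then pin-dosed with compounds in DMSO. After 18 h at 37 C, ONE-Glo added; luminescence read after 30 min at room temperature.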

The nature of experiment [5]: qHTS assay to identify small molecule agonists of the estrogen related receptor (ERR) signaling pathway from Tox21 library (AID 1224849; calls by dose curve; also: nearly all actives have a fitted effect of over 15% in size). As to conditions: ERR reporter cell line, ONE-Glo luciferase, 18 h. Put shortly: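 We plated ERR reporter cells, waited 6 h, added compounds in DMSO by pin tool and incubated them 18 h at 37 C. ONE-Glo was then added and luminescence read after 30 min.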

A short description of experiment [6]: qHTS RealTime-Glo MT Cell Viability Assay in HepG2 cells - 24 hour (AID 1224867). Also: nearly all actives have a fitted effect of over 50% in size. In outline: (§1)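 Cells + NanoLuc/prosubstrate dispensed (600 cells/well) → 5 h at 37 C/5% CO2 → compounds in DMSO transferred → 40 h incubation at 37 C, luminescence read at 0, 8, 16, 24, 32, 40 h.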
The nature of experiment [7]: qHTS RealTime-Glo MT Cell Viability Assay in HEK293 cells - 32 hour (AID 1224868). Also: nearly all actives have a fitted effect of over 50% in size. Also: potency is read from the fitted curve at half-maximal effect. In outline:
(§2)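 Tox21 10K qHTS, HEK293, 600 cells/well, RealTime-Glo reagent co-dispensed with cells; 5 h preincubation, compound by pintool, 37 C, luminescence at 0–40 h.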

Experiment [8] can be described thus: A CellTox Green Cytotoxicity Assay to monitor cytotoxicity in HEK293 cells - 0 hour (AID 1224869). Also: nearly all actives have a fitted effect of over 50% in size. In outline: (§3)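 Each value comes from one timepoint of a single continuous run in which HEK293 cells with CellTox Green were exposed to compound for up to 40 h at 37 C, dye fluorescence rising with cell death.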
Experiment [9] is described as follows: qHTS RealTime-Glo MT Cell Viability Assay in HepG2 cells - 40 hour (AID 1224870). Also: nearly all actives have a fitted effect of over 50% in size. In outline:
(§4)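 HepG2 cells (600/well) mixed with RealTime-Glo MT reagent, settled 5 h at 37 C/5% CO2 before compound addition. Nonlytic NanoLuc luminescence from viable-cell prosubstrate reduction read repeatedly during 40 h treatment at 37 C.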

The nature of experiment [10]: A CellTox Green Cytotoxicity Assay to monitor cytotoxicity in HEK293 cells - 40 hour (AID 1224871). Also: nearly all actives have a fitted effect of over 45% in size. Also: potency is read from the fitted curve at half-maximal effect. In outline:
as §3

Experiment [11] in a line: qHTS RealTime-Glo MT Cell Viability Assay in HEK293 cells - 16 hour (AID 1224872). Also: nearly all actives have a fitted effect of over 50% in size. Also: potency is read from the fitted curve at half-maximal effect. Put shortly:
as §2

Experiment [12] is described as follows: qHTS RealTime-Glo MT Cell Viability Assay in HEK293 cells - 40 hour (AID 1224874). Also: nearly all actives have a fitted effect of over 50% in size. Also: potency is read from the fitted curve at half-maximal effect. As to conditions: RealTime-Glo luminescence; max response: stronger effect = lower value. Put shortly: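 qHTS format; HEK293 cells with NanoLuc/prosubstrate reagent, 37 C/5% CO2 for 5 h pre-dosing; compounds 23 nL in DMSO; luminescence at each time point reflects viable cells.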
A short description of experiment [13]: A CellTox Green Cytotoxicity Assay to monitor cytotoxicity in HEK293 cells - 24 hour (AID 1224875). Also: nearly all actives have a fitted effect of over 45% in size. Also: potency is read from the fitted curve at half-maximal effect. In outline:
as §3

The nature of experiment [14]: A CellTox Green Cytotoxicity Assay to monitor cytotoxicity in HepG2 cells - 16 hour (AID 1224876). Also: nearly all actives have a fitted effect of over 45% in size. Also: potency is read from the fitted curve at half-maximal effect. Put shortly:
(§5)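 Continuous culture of HepG2 cells with a membrane-impermeant DNA dye; rising fluorescence marks dead cells. Compound exposure lasted up to 40 h at 37 C, with reads every 8 h from 0 h.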

Experiment [15] can be described thus: qHTS RealTime-Glo MT Cell Viability Assay in HepG2 cells - 32 hour (AID 1224877). Also: nearly all actives have a fitted effect of over 55% in size. In outline:
as §1

Experiment [16] in a line: A CellTox Green Cytotoxicity Assay to monitor cytotoxicity in HepG2 cells - 24 hour (AID 1224878). Also: nearly all actives have a fitted effect of over 45% in size. Also: potency is read from the fitted curve at half-maximal effect. In outline: as §5
A short description of experiment [17]: A CellTox Green Cytotoxicity Assay to monitor cytotoxicity in HepG2 cells - 40 hour (AID 1224879). Also: nearly all actives have a fitted effect of over 40% in size. Also: potency is read from the fitted curve at half-maximal effect. Put shortly: as §5
Experiment [18] in a line: qHTS assay to identify small molecule agonists of the hypoxia (HIF-1) signaling pathway - cell viability counter screen (AID 1224844; calls by dose curve; also: nearly all actives have a fitted effect of over 50% in size). Put shortly:
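Luminescent ATP content (CellTiter-Glo, 30 min, room temperature) served as the viability measure in HRE-bla ME-180 cells exposed to compounds for 17 hrs in low-serum medium (0.5% dialyzed FBS).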

The nature of experiment [19]: qHTS assay to identify small molecule agonists of H2AX (AID 1224845; active = well fitted activation curve with a large enough effect in the signal ratio in the repeat runs, not every such curve was filed as active; the % refers to the signal ratio). In outline:
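Wild-type CHO-K1 cells, plated overnight, exposed 3hr at 37C to 15 concentrations (0.76% DMSO final). Lysed, then HTRF anti-pH2AX (S139) cryptate and anti-H2AX-d2 antibodies, 24 hr room temperature; 665/620 nm emission read.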

The nature of experiment [20]: qHTS RealTime-Glo MT Cell Viability Assay in HepG2 cells - 8 hour (AID 1224873). Also: nearly all actives have a fitted effect of over 55% in size. Put shortly:
as §4
% is scaled to controls: 0 for no effect and ±100 for the full control effect.

Thyrotropin receptor (Homo sapiens), sequence (P16473 whole entry, looked up): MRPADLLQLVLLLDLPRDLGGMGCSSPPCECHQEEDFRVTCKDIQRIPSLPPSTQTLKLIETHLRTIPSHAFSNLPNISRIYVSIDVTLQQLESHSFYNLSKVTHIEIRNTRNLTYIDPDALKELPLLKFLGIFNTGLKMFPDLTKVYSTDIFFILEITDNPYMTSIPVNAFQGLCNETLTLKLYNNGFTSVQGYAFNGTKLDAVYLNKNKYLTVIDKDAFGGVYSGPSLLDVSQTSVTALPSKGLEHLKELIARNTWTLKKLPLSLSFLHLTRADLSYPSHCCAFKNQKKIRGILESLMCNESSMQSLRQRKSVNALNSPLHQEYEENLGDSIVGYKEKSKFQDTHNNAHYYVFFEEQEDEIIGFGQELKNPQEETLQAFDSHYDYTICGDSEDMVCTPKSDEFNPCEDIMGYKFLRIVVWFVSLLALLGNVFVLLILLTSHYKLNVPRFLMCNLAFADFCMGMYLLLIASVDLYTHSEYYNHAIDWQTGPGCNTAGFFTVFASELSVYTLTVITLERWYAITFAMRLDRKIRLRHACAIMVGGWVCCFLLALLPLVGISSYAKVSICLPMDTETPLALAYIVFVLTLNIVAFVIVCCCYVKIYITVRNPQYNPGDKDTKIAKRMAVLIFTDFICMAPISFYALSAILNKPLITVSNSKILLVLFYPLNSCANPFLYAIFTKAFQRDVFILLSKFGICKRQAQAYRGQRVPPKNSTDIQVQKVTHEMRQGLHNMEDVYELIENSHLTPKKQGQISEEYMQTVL

Take `Cc1ccc2c(c1N)C(=O)c1ccccc1C2=O`: the Potency entry in experiment [1], in [3], in experiment [4], in experiment [6], in experiment [8] and in experiment [9] was “inactive” each time. Moreover, the Potency result in [10], in [13], in experiment [14], in experiment [15], in experiment [16] and in [17] was “inactive” each time. Besides, the call in experiment [2] was inactive. The activity change, positive = activation in experiment [5] (at 92.4 µM (top of the series)) was 82.1% (active) and 70.5% (active). Further, the Potency in experiment [7] is 8.62 µM (active) and 7.76 µM (active); in experiment [11], 8.62 µM (active) and 8.71 µM (active); in [12], 9.67 µM (active) and 6.92 µM (active).
Consider `O=[N+]([O-])c1c(Cl)c(Cl)c(Cl)c(Cl)c1Cl`, for which the Potency result in experiment [18], in [3], in experiment [6], in experiment [7], in experiment [8] and in experiment [9] was “inactive” in each case. Moreover, the Potency entry in [11], in experiment [13], in experiment [14], in [15], in experiment [16] and in experiment [17] was “inactive” in each case. For the same molecule, in experiment [2], the molecule was called inactive. Moreover, in [12], the max response is 2.95% (inactive) and 16.6% (inactive).
Consider `C[C@]12CCC(=O)C(O)=C1CC[C@@H]1[C@@H]2CC[C@]2(C)C(=O)CC[C@@H]12`, for which the Potency entry in experiment [18], in experiment [19], in experiment [6], in [7], in experiment [8] and in experiment [9] was “inactive” in each case. Also, the Potency result in experiment [10], in [11], in experiment [20], in [13], in [14] and in [15] was “inactive” each time. Also, the Potency entry in experiment [16] and in experiment [17] was “inactive” throughout. For the same molecule, the result in [2] was inactive. Besides, the Potency in experiment [4] was 54.5 µM (active) and inactive. The activity change, positive = activation in [5] (at 42.5 µM (top of the series)) is -8.87% (inactive); in experiment [5] (at 92.4 µM (top of the series)), -37.5% (inactive). Moreover, the max response in experiment [12] was -15.6% (inactive).
With `CCC(=O)O[C@H]1CC[C@H]2[C@@H]3CCC4=CC(=O)CC[C@]4(C)[C@H]3CC[C@]12C`, the Potency entry in [1], in experiment [6], in experiment [8], in experiment [9] and in experiment [15] was “inactive” throughout. Also, the outcome in experiment [2] was inactive. For the same molecule, the Potency is 101 µM (active) and inactive in [3]; 19.5 µM (active) and 23.9 µM (active) in [7]; 19.5 µM (active) and 21.3 µM (active) in experiment [10]; 21.9 µM (active) and 23.9 µM (active) in experiment [11]; 19.5 µM (active) and 23.9 µM (active) in [12]; 19.5 µM (active) and 5.35 µM (active) in [13]. Further, the Potency in [14] was 38.9 µM (active); in experiment [16], 43.6 µM (active); in experiment [17], 49 µM (active) and inactive.
On to `CCCCCCOC(=O)c1ccccc1C(=O)OCCCCCC`, for which the Potency entry in experiment [1], in experiment [3], in experiment [6], in experiment [7], in [8] and in experiment [9] was “inactive” each time. The Potency entry in experiment [11], in experiment [20], in [13], in experiment [14], in experiment [15] and in experiment [16] was “inactive” throughout. The Potency result in experiment [17] is “inactive”. Moreover, the molecule was called inactive in experiment [2].
Consider `Clc1nc(Cl)nc(Cl)n1`, for which the Potency result in experiment [18], in experiment [19], in experiment [3], in experiment [6], in [7] and in [8] was “inactive” throughout. The Potency result in [9], in experiment [10], in experiment [11], in [13], in experiment [14] and in experiment [15] was “inactive” throughout. For the same molecule, the Potency entry in [16] and in experiment [17] was “inactive” each time. Besides, the call in [2] was inactive.
